# Assay results as given in PubChem BioAssay (NCI).
# Where “and” joins values, the source holds several entries; their conditions need not be identical. Identical values can stand only once. This is part of a sample that, as a whole, favours compounds with a hit. Of some 83,000 tested, about 20% had one in any assay.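 Step 1: grow cells in 96-well plates. Step 2: add test compound at a single concentration. Step 3: incubate 48 h. Step 4: record percent growth.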 Values without a mark were called inactive. Calls of active or inactive are those of the source. The calls were made as follows: active = growth percent below 10; inactive = the rest.
# Assays:
# Experiment in all cases: NCI-60 one-dose screen, 48 h (100 = growth as untreated, 0 = no growth, -100 = all killed)
# Conditions in all cases: 10 µM unless noted
# [1] = system: SK-MEL-2 melanoma
# [2] = system: EKVX NSCLC
# [3] = system: SN12C renal
# [4] = system: UO-31 renal
# [5] = system: TK-10 renal
# [6] = system: ACHN renal
# [7] = system: CAKI-1 renal
# [8] = system: A498 renal
# [9] = system: CCRF-CEM leukemia
# [10] = system: MOLT-4 leukemia
# [11] = system: SR leukemia
# [12] = system: RPMI-8226 leukemia
# [13] = system: OVCAR-5 ovarian
# [14] = system: OVCAR-4 ovarian
# [15] = system: SK-OV-3 ovarian
# [16] = system: IGROV1 ovarian
# [17] = system: OVCAR-3 ovarian
# [18] = system: HS 578T breast
# [19] = system: NCI/ADR-RES ovarian
# [20] = system: OVCAR-8 ovarian
SMILES,growth [1] [%],growth [2],growth [3],growth [4],growth [5],growth [6],growth [7],growth [8],growth [9],growth [10],growth [11],growth [12],growth [13],growth [14],growth [15],growth [16],growth [17],growth [18] [%],growth [19],growth [20] [%]
CCOC(=O)CC1CSC(c2cccc(Cl)c2)=N1 (stereo not drawn),109,100%,106%,96.4%,92.1%,109%,97.8%,81.9%,102%,95%,92%,104%,113%,111%,103%,113%,107%,102,96.4%,–
Cc1nc2cccc(NCCCCC(=O)NO)c2c(=O)n1-c1ccccc1,55.9,63.8%,69.8%,56.6%,37.1%,54.3%,55.6%,48.5%,25.3%,25.1%,29.4%,36.1%,31.1%,68.7%,50.8%,58.2%,68.1%,55.2,75.3%,–
CCc1c2c(nc3ccc(OCc4ccc(B5OC(C)(C)C(C)(C)O5)cc4)cc13)-c1cc3c(c(=O)n1C2)COC(=O)[C@]3(O)CC,20.4,35%,3.16% (active),-13.2% (active),39.5%,-9.99% (active),-1.75% (active),-40.3% (active),8.7% (active),8.97% (active),11.8%,10.4%,10%,23.7%,-1.58% (active),12.8%,0.732% (active),38.4,0.929% (active),–
Cc1ccc(NC(=O)N/C(N)=N/c2nc(=O)c3ccccc3s2)cc1,106,93.7%,93.8%,90.4%,116%,102%,86.9%,63%,-23% (active),99.8%,88.1%,–,102%,99.8%,94.5%,91.9%,100%,82.9,110%,101
N=C(N)SCc1c2ccccc2c(CSC(=N)N)c2ccccc12,79.2,76.5%,53.7%,80.8%,98.5%,51.2%,61.7%,89.9%,6.24% (active),-5.95% (active),-11.1% (active),–,102%,80.6%,81.4%,80.6%,93.5%,85.5,103%,60.7
O=C(/C=C/C12c3ccccc3C(c3ccccc31)C1C(=O)NC(=O)C12)c1ccncc1 (stereo not drawn),46.6,80.6%,7.85% (active),26.5%,17.5%,23.7%,43.9%,87.4%,-12.7% (active),1.28% (active),1.11% (active),-29.6% (active),13.7%,31.8%,71.8%,9.72% (active),4.84% (active),38,23.9%,–
Nc1nc(Cl)nc2c1ncn2C1OC(CO)C(O)C1O (stereo not drawn),82.9,102% and 110%,30.2% and 28.3%,25.1% and 13%,82.4% and 87.6%,65.9% and 61.9%,25.9% and 41%,96.6%,0.283% (active) and -17% (active),2.75% (active) and 3.08% (active),56.8%,104% and 96.1%,90% and 105%,94.4% and 87%,41.3% and 68.1%,78.9% and 75.1%,86.9%,108,29.6% and 40.2%,–
